Assay results: the supplement of paper PMC8728848
The entries come from a sample that favours the strongest signals as a whole.

B1: Dectin-1 (Mus musculus), Q6QLQ4 (protein)
chain: EYGHNSGRNPEEKDNFLSRNKENHKPTESSLDEKVAPSKASQTTGGFSQPCLPNWIMHGKSCYLFSFSGNSWYGSKRHCSQLGAHLLKIDNSKEFEFIESQTSSHRINAFWIGLSRNQSEGPWFWEDGSAFFPNSFQVRNTAPQESLLHNCVWIHGSEVYNQICNTSSYSICEKEL
B2: Pul13 (Thermotoga maritima), O33840 (protein)
chain: ETTIVVHYHRYDGKYDGWNLWIWPVEPVSQEGKAYQFTGEDDFGKVAVVKLPMDLTKVGIIVRLNEWQAKDVAKDRFIEIKDGKAEVWILQGVEEIFYEKP

Legend:
Test in all cases: glycan array binding signal (z-score within array); higher = stronger binding
Settings in all cases: glycan notation: IUPAC condensed, linker removed
[1] = target: Glc(a1-6)Glc(a1-6)Glc(a1-6)Glc(a1-6)Glc(a1-6)Glc(a1-6)Glc(a1-6)Glc
In short: (§1)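 The Consortium for Functional Glycomics database supplied 3228 glycan arrays, of which those lacking an available protein sequence were dropped. The binding signal, a within-array Z-score, was averaged across arrays of the same protein sequence and across linkers. Negative scores can be read as non-binding.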

[2] = target: Glc(b1-2)Glc(b1-2)Glc(b1-2)Glc(b1-2)Glc(b1-2)Glc(b1-2)Glc(b1-2)Glc
In short: as §1

[3] = target: Glc(b1-2)Glc(b1-2)Glc(b1-2)Glc(b1-2)Glc(b1-2)Glc(b1-2)Glc(b1-2)Glc(b1-2)Glc(b1-2)Glc(b1-2)Glc
In short: as §1

[4] = target: Glc(b1-2)Glc(b1-2)Glc(b1-2)Glc(b1-2)Glc(b1-2)Glc(b1-2)Glc(b1-2)Glc(b1-2)Glc(b1-2)Glc(b1-2)Glc(b1-2)Glc(b1-2)Glc
In short: as §1

[5] = target: Glc(b1-3)Glc(b1-3)Glc(b1-3)Glc(b1-3)Glc(b1-3)Glc(b1-3)Glc(b1-3)Glc(b1-3)Glc(b1-3)Glc(b1-3)Glc
In short: as §1

[6] = target: Glc(b1-3)Glc(b1-3)Glc(b1-3)Glc(b1-3)Glc(b1-3)Glc(b1-3)Glc(b1-3)Glc(b1-3)Glc(b1-3)Glc(b1-3)Glc(b1-3)Glc
In short: as §1

[7] = target: Glc(b1-3)Glc(b1-3)Glc(b1-3)Glc(b1-3)Glc(b1-3)Glc(b1-3)Glc(b1-3)Glc(b1-3)Glc(b1-3)Glc(b1-3)Glc(b1-3)Glc(b1-3)Glc
In short: as §1

[8] = target: Glc(b1-3)Glc(b1-3)Glc(b1-3)[Glc(b1-6)]Glc(b1-3)Glc(b1-3)Glc(b1-3)Glc(b1-3)[Glc(b1-6)]Glc(b1-3)Glc
In short: as §1

Glc(b1-3)Glc(b1-4)Glc = target: Glc(b1-3)Glc(b1-4)Glc
In short: as §1

[9] = target: Glc(b1-6)Glc(b1-6)Glc(b1-6)Glc(b1-6)Glc(b1-6)Glc(b1-6)Glc(b1-6)Glc(b1-6)Glc(b1-6)Glc(b1-6)Glc
In short: as §1

[10] = target: Man(b1-4)Man(b1-4)Man(b1-4)Man
In short: as §1

[11] = target: Glc(a1-2)Glc(a1-2)Glc(a1-2)Glc(a1-2)Glc(a1-2)Glc(a1-2)Glc(a1-2)Glc(a1-2)Glc
In short: as §1

[12] = target: Glc(a1-3)Glc(a1-3)Glc(a1-3)Glc(a1-3)Glc(a1-3)Glc(a1-3)Glc(a1-3)Glc(a1-3)Glc(a1-3)Glc(a1-3)Glc(a1-3)Glc
In short: as §1

[13] = target: Glc(a1-4)Glc(a1-4)Glc(a1-4)Glc
In short: as §1

[14] = target: Glc(a1-4)Glc(a1-4)Glc(a1-4)Glc(a1-4)Glc(a1-4)Glc
In short: as §1

[15] = target: Glc(a1-4)Glc(a1-4)Glc(a1-4)Glc(a1-4)Glc(a1-4)Glc(a1-4)Glc(a1-4)Glc
In short: as §1

[16] = target: Glc(a1-4)Glc(a1-4)Glc(a1-4)Glc(a1-4)Glc(a1-4)Glc(a1-4)Glc(a1-4)Glc(a1-4)Glc(a1-4)Glc(a1-4)Glc(a1-4)Glc
In short: as §1

[17] = target: Glc(b1-3)Glc(b1-3)Glc(b1-3)Glc(b1-3)Glc(b1-3)Glc
In short: as §1

[18] = target: Glc(b1-3)Glc(b1-3)Glc(b1-3)Glc(b1-3)Glc(b1-3)Glc(b1-3)Glc(b1-3)Glc
In short: as §1

Glc(b1-4)Glc(b1-4)Glc = target: Glc(b1-4)Glc(b1-4)Glc
In short: as §1

[19] = target: Glc(b1-4)Glc(b1-4)Glc(b1-4)Glc(b1-4)Glc(b1-4)Glc(b1-4)Glc(b1-4)Glc(b1-4)Glc
In short: as §1

[20] = target: Glc(b1-6)Glc(b1-6)Glc(b1-6)Glc(b1-6)Glc(b1-6)Glc(b1-6)Glc(b1-6)Glc(b1-6)Glc(b1-6)Glc
In short: as §1

Row | Binder | glycan array binding signal (z-score) [1] | glycan array binding signal (z-score) [2] | glycan array binding signal (z-score) [3] | glycan array binding signal (z-score) [4] | glycan array binding signal (z-score) [5] | glycan array binding signal (z-score) [6] | glycan array binding signal (z-score) [7] | glycan array binding signal (z-score) [8] | glycan array binding signal (z-score) (Glc(b1-3)Glc(b1-4)Glc) | glycan array binding signal (z-score) [9] | glycan array binding signal (z-score) [10] | glycan array binding signal (z-score) [11] | glycan array binding signal (z-score) [12] | glycan array binding signal (z-score) [13] | glycan array binding signal (z-score) [14] | glycan array binding signal (z-score) [15] | glycan array binding signal (z-score) [16] | glycan array binding signal (z-score) [17] | glycan array binding signal (z-score) [18] | glycan array binding signal (z-score) (Glc(b1-4)Glc(b1-4)Glc) | glycan array binding signal (z-score) [19] | glycan array binding signal (z-score) [20]
1 | B1 | -0.161 | -0.206 | -0.206 | -0.182 | 0.83 | 5.77 | 6.71 | -0.182 | -0.182 | -0.13 | -0.038 | – | – | – | – | – | – | – | – | – | – | –
2 | B2 | – | – | – | – | – | – | – | – | – | – | – | -0.351 | -0.3 | 2.43 | 3.61 | 4.12 | 3.44 | -0.351 | -0.351 | -0.351 | -0.351 | -0.351
